Measurements reported in PubChem BioAssay.
Active and inactive are the calls of the source.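 How the source made its calls, unless noted: active means inhibition above 20% together with a positive visual image hit; inconclusive means visual image hit but inhibition not above 20%; inactive means no visual image hit.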

Legend:
[1] = inhibitors of TNFa-induced NFkB p65 translocation, primary screen, imaging, HUVEC, MLSMR starter and 10KST1 sets (AID 438); settings: HUVEC TNFa-induced p65 nuclear translocation; cell count: measured here: nuclei count (cytotoxicity indicator), at 2.08 µM; inhibition: at 2 µM, stronger effect = higher value, 0% TNFa-plus-vehicle, 100% no-TNFa wells;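 further: compound added about 3h40 before a 20 min TNFalpha stimulation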;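 on inhibition: signal is the nuclear over cytoplasmic p65 intensity ratio per well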
[2] = inhibitors of mutant huntingtin aggregation, primary screen, imaging, exon1htt(103Q)mCFP cells, high-content imaging (AID 483;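 active means visual image review flags a hit and inhibition of aggregation exceeds 20%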;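 further: compound exposure lasted 3 days before fixation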;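 on nuclei count: percent of the per-plate median nuclei count of sample wells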); settings: exon1htt(103Q)mCFP cell line, aggregate imaging, at 2 µM; inhibition of aggregation: stronger effect = higher value; nuclei count: measured here: cell count, toxicity
[3] = inhibitors of E-selectin induction by TNFa, primary screen, imaging, HUVEC, immunofluorescence, MLSMR starter and 10KST1 sets (AID 487;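 active means visually confirmed hit in the image check and inhibition above 20%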;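 on inhibition: signal is fraction of cell area covered by stained E-selectin grains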;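 on nuclei count: 100% = median nuclei count of all wells on the same plate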); settings: HUVEC TNFalpha-induced E-selectin immunofluorescence imaging, at 2 µM; inhibition: stronger effect = higher value; nuclei count: measured here: cell number, toxicity
[4] = biological target: Voltage-gated potassium channel subunit beta-2 (Rattus norvegicus) (UniProt P62483); test: KvBeta enzyme negative modulators, primary screen, biochemical, NADPH fluorescence (AID 622;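 active means fluorescence slope higher than the sample average by over 3 SD, cut at about -0.22 in these data, passing the limit was not always enough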;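 further: slope of raw intensity against log time taken from 70 to 1610 s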); settings: recombinant KvBeta, 4-cyanobenzaldehyde reduction, at 10 µM, stronger effect = higher value
[5] = biological target: Voltage-gated potassium channel subunit beta-2 (Rattus norvegicus) (UniProt P62483); test: KvBeta positive modulators, primary screen, biochemical, NADPH fluorescence (AID 623;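 active means NADPH fluorescence slope more negative than the mean of all samples by about 3 SD, 99.7% confidence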;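 further: fluorescence intensity change per second fitted from 20 to 320 s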); settings: Recombinant KvBeta, NADPH fluorescence decrease slope, 10 min; at 10 µM; stronger effect = lower value
[6] = biological target: Alpha-2C adrenergic receptor (Homo sapiens) (UniProt P18825); test: modulators of alpha2C/GIRK thallium flux, primary screen, cell-based, HEK293 alpha2C/GIRK1/2 (AID 624;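 active means fluorescence slope after compound addition differing from the mean of all screened samples at 99.7% confidence, in either direction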;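 further: slope of fluorescence ratio to pre-addition baseline per second over 15 to 24 s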); settings: thallium flux BTC fluorescence, at 10 µM, actives lie on both sides
[7] = inhibitors of Sendai virus-induced IRF3 signaling, primary screen, TLR/RLR signaling modifier project, cell-based, Sendai virus stimulus, luciferase, 10K MLSCN set (AID 602276;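 active means inhibition at or above 50% at 10 µM; inactive means inhibition below 50%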;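 further: firefly luciferase from ISG56 promoter only with Renilla not read in this screen; 0% = Sendai virus plus DMSO and 100% = medium plus DMSO without virus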); settings: HEK293 RL24 IRF3 luciferase reporter, at 10 µM, stronger effect = higher value
[8] = inhibitors of poly I:C-induced TLR3 signaling, primary screen, cell-based, poly I:C stimulus, luciferase, 10K MLSCN set (AID 602277;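 active means inhibition of the reporter signal at or above 50%; inactive means inhibition below 50%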); settings: HEK293-TLR3 RL24 IRF3 luciferase reporter, at 10 µM, stronger effect = higher value

Chain of Voltage-gated potassium channel subunit beta-2 (Rattus norvegicus) (P62483 whole entry, looked up): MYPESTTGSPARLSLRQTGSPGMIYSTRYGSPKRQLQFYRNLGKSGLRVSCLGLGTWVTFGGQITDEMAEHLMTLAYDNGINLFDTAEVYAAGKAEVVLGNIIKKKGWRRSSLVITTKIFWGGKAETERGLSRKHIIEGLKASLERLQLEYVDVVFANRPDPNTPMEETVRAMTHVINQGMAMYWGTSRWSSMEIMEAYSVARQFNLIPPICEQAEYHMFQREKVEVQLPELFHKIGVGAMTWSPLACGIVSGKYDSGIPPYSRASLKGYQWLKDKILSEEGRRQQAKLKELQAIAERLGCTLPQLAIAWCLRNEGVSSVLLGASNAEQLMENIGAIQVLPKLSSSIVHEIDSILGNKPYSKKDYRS
Chain of Alpha-2C adrenergic receptor (Homo sapiens) (P18825 whole entry, looked up): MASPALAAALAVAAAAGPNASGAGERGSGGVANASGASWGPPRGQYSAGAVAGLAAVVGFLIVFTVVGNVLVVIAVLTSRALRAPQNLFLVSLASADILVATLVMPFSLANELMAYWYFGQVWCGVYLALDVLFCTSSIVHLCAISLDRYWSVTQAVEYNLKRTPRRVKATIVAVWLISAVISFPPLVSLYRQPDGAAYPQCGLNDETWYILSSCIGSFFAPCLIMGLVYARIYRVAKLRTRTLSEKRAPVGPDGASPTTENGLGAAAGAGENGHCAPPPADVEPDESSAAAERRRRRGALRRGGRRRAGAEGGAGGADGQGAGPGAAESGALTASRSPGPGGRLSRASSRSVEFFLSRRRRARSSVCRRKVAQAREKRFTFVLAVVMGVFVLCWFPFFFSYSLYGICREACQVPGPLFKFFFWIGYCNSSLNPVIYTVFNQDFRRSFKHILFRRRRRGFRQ

SMILES	cell count [1]	inhibition [1]	inhibition of aggregation [2]	nuclei count [2]	inhibition [3]	nuclei count [3]	fluorescence slope [4]	NADPH fluorescence slope [5]	slope [6]	inhibition [7]	inhibition [8]
COc1ccc(CN(C2CCCC2)S(=O)(=O)c2ccc(-n3cnnn3)cc2)cc1OC	527	-5.8% (inactive)	-15% (inactive)	115%	-39.4% (inactive)	124%	-0.57 (inactive)	-1.6e-05 (inactive)	0.00406 (inactive)	15.1% (inactive)	18.9% (inactive)
C/C(=N\O)C(=O)NCc1ccccn1	290	0.5% (inactive)	4.5% (inactive)	108%	-55.3% (inactive)	104%	-0.431 (inactive)	1.8e-05 (inactive)	0.00348 (inactive)	-4.43% (inactive)	-25.9% (inactive)
COc1cc(C2c3c(n[nH]c3C)C(=O)N2c2ccc(Br)cc2)ccc1O (stereo unspecified)	677	-3.9% (inactive)	1.5% (inactive)	100%	3.2% (inactive)	106%	-0.408 (inactive)	-1.5e-06 (inactive)	0.00373 (inactive)	8.55% (inactive)	24.2% (inactive)
Cc1c(N(C)C)nc2ccccc2c1N	575	-3.8% (inactive)	-19.4% (inactive)	99.7%	42.5% (inactive)	81.2%	-0.361 (inactive)	-1.5e-05 (inactive)	0.00599 (inactive)	13.7% (inactive)	20.7% (inactive)
CCOC(=O)C(CC)Sc1nc2c(c(=O)[nH]c(=O)n2C)n1C/C=C(/C)Cl (stereo unspecified)	775	-12.9% (inactive)	18% (inactive)	96.3%	18.5% (inactive)	106%	-0.601 (inactive)	-6.7e-05 (inactive)	0.00361 (inactive)	14.5% (inactive)	19.1% (inactive)
Nc1nc(N2CCCCC2)nc(N(c2ccccc2)c2ccccc2)n1	710	-2.9% (inactive)	23.2% (inactive)	88%	-33% (inactive)	91.6%	-0.544 (inactive)	-5.4e-05 (inactive)	0.00708 (inactive)	10.2% (inactive)	34.4% (inactive)
CCN(CCCNC(=O)CCNC(=O)Cn1ccc2ccccc2c1=O)c1ccccc1	393	4.5% (inactive)	-6.3% (inactive)	103%	-106% (inactive)	118%	-0.441 (inactive)	-8.2e-06 (inactive)	0.00588 (inactive)	-0.268% (inactive)	-15.2% (inactive)
CCOc1ccccc1CN(Cc1ccco1)S(=O)(=O)c1ccc(-n2cnnn2)c(OC)c1	439	5.7% (inactive)	13.2% (inactive)	99.8%	4.1% (inactive)	113%	-0.519 (inactive)	-1.2e-05 (inactive)	0.00748 (inactive)	-53.6% (inactive)	63.3% (active)
COc1cc(NS(=O)(=O)N2CCCC2)cc(OC)c1OC	712	0.7% (inactive)	9% (inactive)	95.3%	-115% (inactive)	128%	-0.498 (inactive)	-1.9e-05 (inactive)	0.00502 (inactive)	7.48% (inactive)	16.9% (inactive)
COC(=O)C1C(=O)c2c([nH]c(C(=O)OCCOC(C)C)c2C)CC1C (stereo unspecified)	304	-3.3% (inactive)	-11.8% (inactive)	112%	-46.9% (inactive)	117%	-0.393 (inactive)	-5.7e-05 (inactive)	0.00401 (inactive)	-33.4% (inactive)	-43.7% (inactive)
NC(=O)CN1C(=O)C(O)(CC(=O)c2ccccc2O)c2ccccc21 (stereo unspecified)	641	-0.3% (inactive)	-4.7% (inactive)	122%	-65.3% (inactive)	133%	-0.395 (inactive)	-4.6e-05 (inactive)	0.00547 (inactive)	12.7% (inactive)	38.5% (inactive)
O=C(O)C1CCCN1C(=O)c1cccs1 (stereo unspecified)	367	-18.4% (inactive)	-4.2% (inactive)	105%	-53% (inactive)	117%	-0.487 (inactive)	-7.9e-05 (inactive)	0.00489 (inactive)	5.87% (inactive)	10.7% (inactive)
CCOc1ccc(S(=O)(=O)n2nc(C)cc2C)c2ccccc12	355	-5.4% (inactive)	0.3% (inactive)	108%	-52.3% (inactive)	115%	-0.347 (inactive)	2e-05 (inactive)	0.00571 (inactive)	-0.884% (inactive)	-17.2% (inactive)
Cc1ccc(NC(=O)c2cc(-c3ccc(C)o3)nc3ccccc23)nc1	414	6.3% (inactive)	-7.9% (inactive)	113%	21.6% (inactive)	106%	-0.12 (active)	9.6e-06 (inactive)	0.00591 (inactive)	-2.84% (inactive)	-17% (inactive)
O=C(c1ccc(Br)o1)N(c1ccc(Br)cc1)C1C=CS(=O)(=O)C1 (stereo unspecified)	553	-21.1% (inactive)	4.2% (inactive)	108%	-74.4% (inactive)	121%	-0.377 (inactive)	3.2e-05 (inactive)	0.00592 (inactive)	-8.65% (inactive)	-3.46% (inactive)
O=c1[nH]c(=O)n(C2CCCCCC2)c(O)c1C=NCc1ccc(F)cc1	666	5% (inactive)	0.1% (inactive)	109%	3% (inactive)	110%	-0.321 (inactive)	3.1e-05 (inactive)	0.00576 (inactive)	14.6% (inactive)	26.9% (inactive)
COc1ccc(NC(=O)N(C2CCCCC2)C2CCN(C(C)C)CC2)c(OC)c1	676	-7.8% (inactive)	-12.8% (inactive)	79.5%	-10.8% (inactive)	109%	-0.518 (inactive)	9.2e-06 (inactive)	0.0051 (inactive)	2.2% (inactive)	15.1% (inactive)
Cc1ccc(S(=O)(=O)Cn2nnnc2CN(Cc2ccco2)CC2CCCO2)cc1 (stereo unspecified)	380	-1% (inactive)	2.3% (inactive)	99.8%	-58.1% (inactive)	69.6%	-0.588 (inactive)	-4.2e-05 (inactive)	0.00299 (inactive)	-5.71% (inactive)	0.385% (inactive)
CCN(CC)S(=O)(=O)c1ccc2oc(SCc3ccc(F)cc3)nc2c1	707	-9.4% (inactive)	6.8% (inactive)	104%	-6.6% (inactive)	110%	-0.604 (inactive)	-6.8e-05 (inactive)	0.00777 (inactive)	1.12% (inactive)	-39.5% (inactive)
CCCn1c(SCC(=O)N2CCN(c3ccccc3)CC2)nc2ccccc2c1=O	331	-8.5% (inactive)	-6.7% (inactive)	101%	23.2% (inactive)	124%	-0.595 (inactive)	3.4e-07 (inactive)	0.00536 (inactive)	-9.23% (inactive)	-10.6% (inactive)
Cc1cccc(N2C(=O)CC(N3CCN(c4cccc(C(F)(F)F)c4)CC3)C2=O)c1 (stereo unspecified)	593	-7.2% (inactive)	3.8% (inactive)	126%	-13.6% (inactive)	119%	-0.386 (inactive)	8.5e-06 (inactive)	0.00436 (inactive)	10.3% (inactive)	36.4% (inactive)
CCn1nccc1C(=O)Nc1cc(Cl)ccc1Cl	633	8.3% (inactive)	6.7% (inactive)	57.3%	22.2% (inactive)	106%	-0.385 (inactive)	-5e-05 (inactive)	0.00378 (inactive)	1.68% (inactive)	15.9% (inactive)
CCCCn1c(NCc2ccccc2O)nc2ccccc21	790	-6.4% (inactive)	14.4% (inactive)	107%	-63% (inactive)	120%	-0.567 (inactive)	-5.9e-06 (inactive)	0.00728 (inactive)	0.354% (inactive)	25.3% (inactive)
CCNC(=O)CC1C(=O)N(c2ccccc2)C(=O)N1CCC(C)C (stereo unspecified)	339	2.8% (inactive)	3.6% (inactive)	104%	-62.6% (inactive)	97.9%	-0.512 (inactive)	-3.8e-05 (inactive)	0.00552 (inactive)	8.08% (inactive)	31.4% (inactive)
CC1CCc2nn(CC(=O)N3CCN(C(=O)c4ccco4)CC3)cc2C1 (stereo unspecified)	758	-8.5% (inactive)	-12% (inactive)	112%	-41% (inactive)	107%	-0.585 (inactive)	-5.6e-05 (inactive)	0.0063 (inactive)	6.35% (inactive)	25.7% (inactive)
Cc1nc2ccc(N3C(=O)CCC3=O)cc2[nH]1	282	-8% (inactive)	9.2% (inactive)	92.3%	-42.2% (inactive)	113%	-0.553 (inactive)	5.4e-06 (inactive)	0.00593 (inactive)	6.8% (inactive)	15.6% (inactive)
